Screening data as filed in PubChem.
The list is not random: actives were taken first. Their share in the collection is about 4.8%.
hgDAF12 agonist – activates the H. glycines DAF-12 receptor ligand-binding domain | HEK293 GAL4-hgDAF12 UAS-luciferase reporter, agonist luminescence; normalized to butyrate control | 370,000 tested, 1.8% active | activation, % at 6.8 µM;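 active means activation above a cutoff set at the mean of all screened compounds plus 3 SD, cut at about 10% in these data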;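 further: 0% = DMSO wells and 100% = sodium butyrate wells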
DAX1 inh-1 – NR0B1 (DAX1) inhibition; P51843; AID 504766; 340,000 tested, 0.99% active; HEK293 Gal4-DAX1 luciferase reporter, luminescence; inhibition, % at 6.75 µM;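 active means inhibition above the mean over all tested compounds plus 3 SD, cut at about 4.2% in these data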;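 further: 0% = DAX1-transfected cells with DMSO and 100% = empty-vector control cells with DMSO; inhibition shows as a rise in luminescence from relieved DAX1 repression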
hcDAF12 agonist – activates DAF-12 receptor from parasite H. contortus | HEK293 hcDAF-12 lit1-tk-luc reporter, luminescence; 0% DMSO, 100% Δ7-dafachronic acid | activation, % at 6.8 µM | 370,000 tested, 1.4% active | AID 652067;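 active means activation above the mean of all tested compounds plus 3 SD, cut at about 5.5% in these data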;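 further: 100% = response to 3 µM Δ7-dafachronic acid high control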
NR1D1 modulator – modulates human Rev-erb alpha binding to DNA; activity, % at 10 µM; AID 1259318; P20393; Rev-erbα–FITC-DNA binding, fluorescence polarization, 90 min; 370,000 tested, 0.79% active;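 active means activity above about 14%, limit read from the data; passing the limit was not always enough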;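 further: 0% = DMSO wells with 35 nM protein and 100% = DMSO wells with 750 nM protein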
Target sequence (P20393 whole entry, looked up): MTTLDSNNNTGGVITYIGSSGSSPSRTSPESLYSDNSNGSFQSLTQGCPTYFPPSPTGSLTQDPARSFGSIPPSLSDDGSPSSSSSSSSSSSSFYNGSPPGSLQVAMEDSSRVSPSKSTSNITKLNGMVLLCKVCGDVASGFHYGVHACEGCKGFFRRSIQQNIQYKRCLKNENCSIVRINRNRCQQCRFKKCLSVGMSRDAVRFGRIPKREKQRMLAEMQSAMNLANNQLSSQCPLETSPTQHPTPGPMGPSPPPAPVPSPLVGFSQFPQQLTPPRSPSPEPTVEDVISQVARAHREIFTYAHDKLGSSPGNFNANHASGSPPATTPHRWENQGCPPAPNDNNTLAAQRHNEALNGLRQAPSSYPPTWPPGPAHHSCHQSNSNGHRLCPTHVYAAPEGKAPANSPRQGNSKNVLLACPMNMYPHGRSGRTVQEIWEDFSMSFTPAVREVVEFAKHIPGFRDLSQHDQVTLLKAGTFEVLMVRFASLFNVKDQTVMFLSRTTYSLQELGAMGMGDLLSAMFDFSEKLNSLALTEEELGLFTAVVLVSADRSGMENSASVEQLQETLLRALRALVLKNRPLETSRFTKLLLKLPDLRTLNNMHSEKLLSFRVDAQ
DAX1 inh-2 – blocks DAX1 repression of SF-1 activated StAR promoter; HEK293T StAR-luciferase reporter, SF-1/DAX-1 repression relief; inhibition, % at 6.8 µM; 370,000 tested, 1.1% active; AID 652010;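 active means inhibition above the mean over all tested compounds plus 3 SD, cut at about 3.6% in these data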;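 further: 0% = DAX-1 cells with DMSO and 100% = cells lacking DAX-1 with DMSO; higher inhibition means more luminescence from relief of DAX-1 repression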
ssDAF-12 act – activators of S. stercoralis DAF-12 nuclear receptor; 370,000 tested, 1% active; AID 652126; activation, % at 6.8 µM; HEK293 ssDAF-12/GRIP1 lit1-tk-luc reporter, luminescence; % of 3 µM dafachronic acid response;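 active means activation above the mean over all tested compounds plus 3 SD, cut at about 0.9% in these data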;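 further: 0% = DMSO-only wells and 100% = 3 µM delta7-dafachronic acid wells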
NR1D1 mod conf – Rev-erb alpha (human) modulation, hit confirmation. activation, % at 25 µM. shares compounds with NR1D1 modulator. 3,000 tested, 61% active. Rev-erb alpha FITC-DNA binding, fluorescence polarization, 90 min;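 active means activation at or above a set limit, or at least 3 SD above the negative control mean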;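 further: 0% = 35 nM protein with DMSO and 100% = 750 nM protein high control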
RORg counter – counter-screen for Rev-erb alpha modulators: RORgamma DNA binding; shares compounds with NR1D1 modulator; purified RORgamma protein-FITC-DNA binding, fluorescence polarization; IC50, µM; 910 tested, 8% active;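 active means Compounds whose fitted half-maximal concentration for disrupting protein-DNA binding is below 10 micromolar; the record names Rev-erb in its text, so the target is in doubt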
* = called active by the depositor; i = inactive; x = not tested or not shown.

SMILES	hgDAF12 agonist	DAX1 inh-1	hcDAF12 agonist	NR1D1 modulator	DAX1 inh-2	ssDAF-12 act	NR1D1 mod conf	RORg counter
O=c1[nH]c(/C=C/c2cccc3ccccc23)nc2ccccc12	1.1	0.6	-0.1	60.2*	-0.6	-0.5	25.4*	x
CCCCNC(=O)NCCCN1CCN(c2ccc(F)cc2)CC1	-2.7	x	-1.2	2.4	0.2	-1.7	x	x
CC(C)OC(=O)CCC/C=C\C[C@@H]1[C@@H](/C=C/[C@@H](O)COc2cccc(C(F)(F)F)c2)[C@H](O)C[C@@H]1O	x	x	x	-1.9	x	x	x	x
Cc1nn(-c2ccccc2)c(Cl)c1/C=N/NC(=O)c1cccc(S(=O)(=O)N2CCCC2)c1	0.7	-1.2	2.2	-9.9	0.5	-0.5	x	x
Clc1ccsc1-c1csc(-c2cccnc2)n1	7.5	1.1	4.5	3.3	-0.3	0.7	x	x
CCOC(=O)c1cnc(SCC(=O)N2CCN(c3ccccc3)CC2)nc1N	-0.4	0.1	-0.5	6.5	0.0	-0.7	x	x
COc1cc(C(=O)Nc2nc(-c3ccc(Cl)cc3)c(C)s2)ccc1OCC(=O)Nc1ccc(F)cc1	0.6	-0.1	-0.7	122.4*	-0.2	-1.3	125.3*	>40
O=C(CN1C(=O)NC(Cc2ccccc2)C1=O)Nc1ccc(OC(F)(F)F)cc1 (stereo not drawn)	0.2	1.9	0.7	14.5*	-0.5	-0.8	-7.5	x
Cc1ccccc1OCCC(=O)Nc1ccc2c(C)cc(=O)oc2c1	2.5	1.3	-2.3	23.1*	-0.5	-1.5	6.3	x
CC(C)c1ccc(S(=O)(=O)c2cc3cc(Br)ccc3oc2=O)cc1	0.4	0.4	0.9	19.4*	-0.3	-0.7	15.0	x
CCOC(=O)C1=C(C(=O)OCC)C2N(Cc3ccc(C#N)cc3)c3ccccc3[C@@]23C[C@@H](C(=O)OC)N(S(=O)(=O)c2ccccc2)C3=N1 (stereo partly drawn)	1.6	x	0.9	1.9	-0.8	-1.2	x	x
CCc1nn(CC(=O)NCCCc2ccccc2)c(=O)c2cc3c(OC)cccc3n12	0.3	-0.2	2.3	30.6*	-0.3	-1.8	3.7	x
O=C(NCc1ccncc1)C1Cc2c(-c3ccc4c(c3)OCO4)ccnc2O1 (stereo not drawn)	3.3	x	1.0	0.7	0.8	-1.2	x	x
CCCn1c(=S)[nH]c2cc(C(=O)NCc3ccccc3OC)ccc2c1=O	-1.8	1.1	0.9	36.4*	0.2	-1.2	26.6*	x
O=S(=O)(c1ccc2nc(N3CCN(c4ccccc4)CC3)ccc2c1)N1CCCCC1	-0.5	0.0	-1.7	83.3*	-1.2	-1.1	56.4*	>40
Cc1cc(Cl)ccc1Oc1ncc(-c2ccc(Cl)cc2)cn1	0.6	0.3	1.7	23.7*	0.1	0.0	17.9*	x
O=C(Cc1ccccc1)Nc1nc(=O)c2ccccc2s1	4.3	-0.7	0.2	31.7*	0.0	-1.6	17.7*	x
COc1ccc(-n2cc(C(=O)c3cc4ccccc4oc3=O)c(C(C)=O)n2)cc1	2.3	-0.4	0.6	22.8*	0.1	-1.2	9.4	x
COC(=O)c1cnc(SCc2ccc(Cl)cc2)n1C	6.1	-0.3	-0.2	6.6	0.4	-1.0	x	x
C/C(=N/NC(=O)CN1CCN(Cc2ccccc2Cl)CC1)c1cccc(O)c1	4.8	x	-1.4	3.0	-1.4	-1.8	x	x
CN(C)c1ccc(/C=C/c2ccncc2)cc1	8.3	0.0	3.9	11.9	1.0	-0.8	x	x
Cc1ccc(O)c(-c2cc(-c3ccccc3C)[nH]n2)c1	7.2	0.3	1.4	0.4	-0.1	-0.3	x	x
CC1CCN(Cc2cc(=O)oc3ccc(C(C)C)cc23)CC1	-2.2	0.3	-2.2	21.7*	0.3	-0.5	32.6*	>40
CC(C)Cn1c(N)c(C(=O)CSc2ncnc3sc4c(c23)CCCC4)c(=O)n(C)c1=O	-1.4	-0.4	-1.9	65.1*	-0.2	-1.8	14.2	x
